# Source: PubChem BioAssay
# Compounds with a hit are over-represented: about 18% of the library has one in this group of screens.
# TDP1 cell CPT = growth inhibition of DT40 Tdp1-/-;hTDP1 cells with camptothecin (screen for TDP1 inhibitors). Potency, µM (highest dose often 46.2 µM), for inactives: at the top dose activity change, negative = growth inhibition, hits mostly inhibitors. AID 686979. hit rate 12% among 420,000. chicken DT40 Tdp1-/-;hTDP1 cells + 20 nM CPT, ATP luminescence, 48 h; note: potency is the fitted concentration of half-maximal effect; % is set by controls: 0 for no effect and ±100 for the full control effect; nearly all actives have a fitted effect of over 55% in size
#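 Chicken DT40 Tdp1-/- cells stably complemented with human TDP1 were seeded at 400 cells/well in medium containing 20 nM camptothecin, exposed to pin-transferred compounds, and grown at 37 °C for at least 48 hr. Viability was read as ATP luminescence.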
# TDP1 cell noCPT = qHTS for Inhibitors of human tyrosyl-DNA phosphodiesterase 1 (TDP1): qHTS in cells in absence of CPT; DT40 Tdp1-/- hTDP1 cells, no CPT, ATP luminescence, 48 h; Potency, µM (highest dose often 46.2 µM), for inactives: top-dose activity change, negative = growth inhibition, actives largely listed as inhibitors; hit rate 15% among 420,000; AID 686978, 2013; note: potency is the fitted concentration of half-maximal effect; % is set by controls: 0 for no effect and ±100 for the full control effect; nearly all actives have a fitted effect of over 55% in size
#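 Growth kinetics read by CellTiter-Glo luminescence after ≥48 hr at 37 °C. Cells: DT40 Tdp1-/- stably carrying human TDP1, 400 per well, compound exposure in the absence of CPT (DMSO vehicle).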
# IL1B secr inh = inhibitors of inflammasome signaling (IL-1 beta secretion). activity change, % at 57.5 µM. THP-1 LPS/ATP IL-1B secretion, AlphaLISA, 16 h; stronger effect = lower value. AID 743279. hit rate 4.7% among 360,000; in the data active = activity change below about -50%; inconclusive = mostly about -30% to -49%; note: % is set by controls: 0 for no effect and ±100 for the full control effect
#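 THP-1 cells pretreated 1 hr with compounds (up to 57.5 uM final), then stimulated with LPS (250 ng/mL final) plus ATP (1.25 mM final); secreted IL-1B measured by AlphaLISA after 16 hr, decreased signal indicating inhibition.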
# TDP1 block = blocks human tyrosyl-DNA phosphodiesterase 1; AID 485290; recombinant TDP1, AlphaScreen DNA substrate cleavage; Q9NUW8; Potency, µM (titrated, usually from 130 µM), for inactives: at the highest dose activity change, negative = inhibition, usual class: inhibitors; hit rate 0.28% among 350,000; note: potency is the fitted concentration of half-maximal effect; % is set by controls: 0 for no effect and ±100 for the full control effect; nearly all actives have a fitted effect of over 40% in size
# Target sequence (Q9NUW8 whole entry, looked up): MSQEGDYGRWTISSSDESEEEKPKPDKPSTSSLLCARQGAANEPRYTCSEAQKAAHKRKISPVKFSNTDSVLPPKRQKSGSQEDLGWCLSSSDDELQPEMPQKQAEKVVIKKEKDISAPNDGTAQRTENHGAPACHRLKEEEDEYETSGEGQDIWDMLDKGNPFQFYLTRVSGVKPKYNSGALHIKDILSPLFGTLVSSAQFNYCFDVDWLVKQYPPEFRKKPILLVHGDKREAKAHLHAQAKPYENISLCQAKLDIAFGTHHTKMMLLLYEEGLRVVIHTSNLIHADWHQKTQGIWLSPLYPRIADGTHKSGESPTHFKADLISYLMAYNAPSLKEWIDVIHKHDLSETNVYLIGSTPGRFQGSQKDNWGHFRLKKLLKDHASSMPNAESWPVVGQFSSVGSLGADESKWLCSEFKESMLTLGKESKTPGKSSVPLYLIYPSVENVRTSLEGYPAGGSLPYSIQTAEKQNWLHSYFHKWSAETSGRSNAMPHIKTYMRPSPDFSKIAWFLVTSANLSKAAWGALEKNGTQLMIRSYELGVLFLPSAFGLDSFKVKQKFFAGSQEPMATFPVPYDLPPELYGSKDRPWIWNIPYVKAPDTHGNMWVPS
#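 Recombinant human Tdp1 (E. coli-expressed, 1 nM final) preincubated with compounds 15 min at room temperature, then 5'-biotin/3'-phosphotyrosine-FITC DNA substrate (15 nM final) added for 5 min. AlphaScreen beads (10 ug/ml final) added 10 min; cleavage lowers signal.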
# HepG2 tox = kills HepG2 cells in TGF-b inhibitor counter-screen | HepG2 CAGA-GFP viability, ATP luminescence, 18 h | Potency, µM (top dose mostly 46.1 µM), for the others: top-dose activity change, negative = cytotoxicity, actives largely listed as cytotoxic | hit rate 0.76% among 410,000 | AID 588856; note: potency is the fitted concentration of half-maximal effect
#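 HepG2 CAGA-GFP cells (1000/well, DMEM with 1% FBS) received compound, then TGF-beta at 500 pg/mL final, and were incubated 18 hours at 37 degrees C. Viability was read by CellTiter-Glo luminescence. Media-only wells were set as complete cell-killing and DMSO as no toxicity.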
# TGFb inhibitor = TGF-b pathway inhibition; HepG2 CAGA-GFP TGF-b/SMAD3 reporter, GFP fluorescence, 18 h; TGF-beta stimulated, 500 pg/mL final; Potency, µM (series often up to 46.1 µM), for inactives: at the highest dose activity, negative = inhibition, usual class: inhibitors; hit rate 1.2% among 410,000; AID 588855; note: potency is the fitted concentration of half-maximal effect; % is set by controls: 0 for no effect and ±100 for the full control effect; nearly all actives have a fitted effect of over 65% in size
#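 GFP signal (ex488/em500-530) from TGF-beta-stimulated HEPG2 CAGA-GFP cells, 500 pg/mL final, 18 h at 37 degrees C in DMEM plus 1% FBS, normalized to unstimulated and DMSO-stimulated controls.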
# Starred values were filed as active, the others as inactive; ? = inconclusive; nt = not tested or not shown; [ ] = remark or other dose. Unless noted, calls come from the whole dose curve; as a rule, active = well fitted curve in the direction sought with a large enough effect; inconclusive = small, poorly fitted or top-dose-only effect, or another doubt; inactive = no such curve, though single readings can be large; an effect the other way counts as inactive or inconclusive.
SMILES,TDP1 cell CPT,TDP1 cell noCPT,IL1B secr inh,TDP1 block,HepG2 tox,TGFb inhibitor
O=C1c2cnc3nc(SCc4cccc(Cl)c4)nn3c2CC2c3ccccc3CCN12 (stereo not drawn),14.6µM*,20.6µM*,19.6,0.0%,1.5%,-8.8%
O=c1c2c(C(F)(F)F)cc(C(F)(F)F)nc2[nH]n1-c1ccccc1,14.1µM*,?,-74.9*,9.3%,-32.7%,?
CCOC(=O)/C=C(C)\C=C\c1c[nH]c2ccccc12,-5.8%,29.1µM*,-64.0*,5.6%,3.2%,0.0%
CC12CCC(C(=O)NCc3ccc4c(c3)OCO4)(C(=O)C1=O)C2(C)C (stereo not drawn),-24.4%,-14.3%,-10.6,4.7%,-11.9%,-0.9%
NC(=O)c1sc2nc(-c3ccco3)ccc2c1N,-18.7%,-25.8%,-67.8*,?,-0.6%,?
CCCN1C(C(=O)c2ccccc2)=C(OC(=O)c2ccc(OC)cc2)c2ccccc2S1(=O)=O,5.17µM*,5.17µM*,nt,8.6%,-12.7%,?
Cn1c(=S)c2[nH]c(SCCN3CCCC3)nc2n(C)c1=O,?,23.1µM*,29.2,-13.8%,-9.8%,?
N#C/C(=C(/O)COC(=O)CCCNC(=O)c1ccc(Cl)cc1)c1nc2ccccc2[nH]1,-9.9%,-18.2%,144.3,9.6%,-12.9%,-0.9%
Cc1cc(O)c(C(C)C)cc1N=Nc1ccccc1C(=O)O,-10.7%,?,18.7,7.1%,-51.3%,?
O=C(O)c1cccc(S(=O)(=O)N2CCN(Cc3ccc4c(c3)OCO4)CC2)c1,13.6%,-5.0%,-0.3,3.8%[0.0935 µM],5.1%,26.6%
CC1CCCC(NC(=O)CCS(=O)(=O)c2ccc3c(c2)NC(=O)CS3)C1C (stereo not drawn),?,?,0.0,1.3%,-8.9%,-0.9%
O=C(NCC1CCCN1S(=O)(=O)c1cccs1)C(=O)Nc1ccccc1F (stereo not drawn),?,?,7.9,nt,-16.5%,-13.8%
C=C1SC(Nc2c(C)cc(C)cc2C)=NC12CCCCC2,?,18.4µM*,-68.6*,2.7%,-24.8%,?
O=C(NC(c1ccccc1)c1ccsc1)C1CCN(Cc2ccc(Oc3ccccc3)cc2)CC1 (stereo not drawn),?,18.4µM*,?,nt,-34.2%,-9.9%
CCOc1ccc(-c2nnn(CC(=O)c3ccc4c(c3)OCCO4)n2)cc1,?,16.4µM*,3.9,1.0%,-30.8%,?
Cc1ccc(Cc2c(-c3ccc(Cl)cc3)nc3cc(C)ccn23)cc1,?,18.4µM*,-6.3,nt,-3.8%,6.3%
CCOC(=O)c1ccc(NC(=O)CN2C(=O)NC3(CCCCCCC3)C2=O)cc1,14.6µM*,?,0.0,1.9%,3.8%,-2.3%
CCCc1ccc(OCc2ccc(C(=O)Nc3ccccc3C(=O)OC)o2)cc1,?,?,nt,-3.2%,-22.6%,3.5%
S=C(Nc1ccccc1)Nc1ccccc1C#Cc1ccccc1,nt,nt,nt,14.7%,nt,nt
COc1cccc(-n2cc(C(=O)Oc3ccc(F)cc3)c3ccccc3c2=O)c1,?,?,nt,3.3%,2.8%,38.9%
CCN1CCN(C(=O)c2ccc3c(=O)n(CCc4ccccc4)c(=O)[nH]c3c2)CC1,?,-19.0%,21.1,1.7%,-5.8%,1.8%
Cc1cc(C)cc(-n2c(SCC(=O)N3CCC(C)CC3)nc3c([nH]c4ccccc43)c2=O)c1,-3.0%,-8.0%,nt,2.2%,-15.7%,2.0%
N#Cc1ccc(-c2ccccc2)nc1SCC(=O)c1cc2ccccc2oc1=O,23.1µM*,?,10.2,7.4%,-29.4%,-21.0%
CCCCCCOC(=O)C(C#N)c1nc2ccccc2nc1N1CCN(CC)CC1 (stereo not drawn),?,20.6µM*,?,4.8%,2.6%,-0.4%
COC(c1ccccc1)c1c(-c2ccccc2)nn(C)c1Cl (stereo not drawn),1.46µM*,?,25.0,5.3%,-3.7%,4.1%
SMILES,TDP1 cell CPT,TDP1 cell noCPT,IL1B secr inh,TDP1 block,HepG2 tox,TGFb inhibitor
CC(=O)Nc1ccccc1-c1nc(CNC(=O)c2ccc(-c3ccccc3F)cc2)c(C)o1,10.6%,-7.1%,nt,nt,nt,nt
C[n+]1cccc2c(Br)ccc([O-])c21,9.3%,-26.4%,-2.9,-5.1%,13.7%,6.2%
O=c1oc(CCCO)cc2ccc(C#CC3(O)CCCCC3)cc12,?,18.4µM*,26.4,-0.2%,-7.9%,-8.7%
O=C(NC(c1ccccc1)c1ccsc1)C1CCN(Cc2ccc(Cl)c(Cl)c2)CC1 (stereo not drawn),?,?,?,nt,-18.0%,-17.2%
CCc1nn(CC(=O)NCCc2ccc(OC)cc2OC)c(=O)c2cc3sccc3n12,-5.3%,-18.1%,nt,-2.9%,-8.7%,?
CC(=O)Nc1ccccc1/C=C/c1ccc2c(C)cc(C)c(O)c2n1,?,16.4µM*,1.2,0.6%,3.1%,3.4%
COC(=O)c1ccc(NS(=O)(=O)c2ccc3[nH]c4c(c3c2)CCCC4)cc1,?,6.51µM*,nt,11.2%,-16.6%,?
CCOC(=O)c1cccc(NC(=O)CSc2nc3ccccc3c(=O)n2CC)c1,-15.1%,-20.3%,-1.5,-2.1%,3.7%,3.3%
COc1ccccc1N/C(=N/S(=O)(=O)c1ccc(C)cc1)c1ccc(Cl)cc1,16.4µM*,?,-24.9,7.8%,-23.6%,0.4%
Cc1cccc(C)c1NC(=O)C1(C)CSCC(=O)N1C1CCN(Cc2ccccc2)CC1 (stereo not drawn),-1.7%,5.7%,11.8,nt,nt,nt
Cc1nc(Nc2nc3c(c(=O)[nH]2)CCC3)nc2ccccc12,5.8µM*,4.11µM*,-77.4*,nt,8.0%,?
CC(=O)OC1C=CCC2C(=O)c3cccc(O)c3C(O)C12 (stereo not drawn),-9.2%,?,-5.8,nt,-1.2%,-22.3%
CCN(CC)S(=O)(=O)c1cccc(NC(=O)c2ccc(Br)cc2)c1,?,20.6µM*,-70.3*,4.8%,2.6%,-10.9%
O=C1NC[C@H](CCCCN2C[C@H](Cc3ccccc3)N(CC3CCCCC3)C(=O)C2=O)N(CCc2ccccc2)C1=O,-29.0%,?,-51.4*,nt,nt,nt
CCOC(=O)C1CCN(c2nc3ccccc3nc2Cl)CC1,0.1%,-10.9%,nt,2.7%,4.6%,2.3%
Fc1ccc(-n2ncc3c(Nc4ccc(Oc5ccc(Cl)cc5)cc4)ncnc32)cc1,?,18.4µM*,nt,-2.6%,-12.6%,3.6%
CCC(Sc1ncnc2sc3c(c12)CCCC3)C(=O)OC(C)C (stereo not drawn),18.4µM*,?,nt,nt,-25.7%,-0.9%
Cc1oc2ccc(O)c(CN3CCOCC3)c2c1C(=O)Nc1ccccc1,-14.6%,-3.8%,nt,3.7%,-8.9%,-3.0%
Cc1cc2nc(C(C)(C)C)c(Cc3ccccc3C(F)(F)F)n2c(C)c1Br,?,?,47.1,nt,nt,nt
O=C1N(c2ccccc2)C(c2ccccc2)C12CCCCC2 (stereo not drawn),?,?,26.8,nt,-21.7%,-23.7%
